Experimental data published in publication PMC4336329 (PLoS ONE, 2015).
Hit rate of the full screen: of about 310,000 compounds, about 2,200 (0.71%) showed an effect of 50% or more. Effects have a minus sign here. Many of the other results were omitted from the sample, so strong results are more common in it than they were.

Target: human ether-à-go-go-related gene (hERG) potassium channel (human, UniProt Q12809)
Assay: primary screen, population patch clamp on CHO cells stably expressing hERG; higher = less effect of the substance

human ether-à-go-go-related gene (hERG) potassium channel, sequence (Q12809 whole entry, looked up): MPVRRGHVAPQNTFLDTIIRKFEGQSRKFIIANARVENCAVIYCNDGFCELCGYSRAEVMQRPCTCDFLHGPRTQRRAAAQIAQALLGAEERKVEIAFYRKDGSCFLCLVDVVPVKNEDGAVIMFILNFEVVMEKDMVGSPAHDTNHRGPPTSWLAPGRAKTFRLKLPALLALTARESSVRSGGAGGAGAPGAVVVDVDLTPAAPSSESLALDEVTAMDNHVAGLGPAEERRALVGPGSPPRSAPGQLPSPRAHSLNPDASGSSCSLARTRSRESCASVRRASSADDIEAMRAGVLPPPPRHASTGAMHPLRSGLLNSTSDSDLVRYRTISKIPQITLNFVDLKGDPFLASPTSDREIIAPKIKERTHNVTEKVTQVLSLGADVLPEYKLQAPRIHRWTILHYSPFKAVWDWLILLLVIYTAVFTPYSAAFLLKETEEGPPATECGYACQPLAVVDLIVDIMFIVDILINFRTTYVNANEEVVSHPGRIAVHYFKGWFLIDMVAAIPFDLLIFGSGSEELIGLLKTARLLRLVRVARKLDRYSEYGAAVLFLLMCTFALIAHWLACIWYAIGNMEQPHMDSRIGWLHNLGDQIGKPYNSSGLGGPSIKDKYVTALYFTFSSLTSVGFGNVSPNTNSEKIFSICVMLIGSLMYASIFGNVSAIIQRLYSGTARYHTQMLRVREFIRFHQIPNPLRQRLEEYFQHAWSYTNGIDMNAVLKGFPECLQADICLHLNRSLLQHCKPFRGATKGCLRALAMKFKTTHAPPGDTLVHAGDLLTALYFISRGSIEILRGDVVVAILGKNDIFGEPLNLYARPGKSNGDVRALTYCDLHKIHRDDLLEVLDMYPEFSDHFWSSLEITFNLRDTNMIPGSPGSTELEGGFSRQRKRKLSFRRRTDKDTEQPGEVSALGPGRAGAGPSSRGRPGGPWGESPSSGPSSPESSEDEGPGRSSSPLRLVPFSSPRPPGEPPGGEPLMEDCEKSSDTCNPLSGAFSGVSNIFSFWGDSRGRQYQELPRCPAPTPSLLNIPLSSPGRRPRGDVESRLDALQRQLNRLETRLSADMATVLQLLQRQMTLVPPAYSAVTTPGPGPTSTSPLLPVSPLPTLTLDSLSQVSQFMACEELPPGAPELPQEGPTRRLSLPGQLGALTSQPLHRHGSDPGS

SMILES	hERG current change (%, negative = inhibition) at 1uM [%]
CN(C)c1cc(NC(=O)CNC(C)(C)C)c2ccccc2n1.O=C(O)C(=O)O	2.05
CN(CC(=O)Nc1ccccc1Br)C(=O)c1sccc1-c1ccccc1	-0.469
COc1cc(/C=N/NC(=O)c2ccc(N(C)S(=O)(=O)c3ccccc3)cc2)cc(OC)c1OC	10.6
Cc1cc(N2CCN(C)CC2)n2cc(-c3ccc(F)cc3)nc2n1	-89.8
Cc1ccc(C(=O)N2CCN(c3ccc([N+](=O)[O-])cc3)CC2)o1	-79
O=C(O)c1ccc2c(c1)OCCOCCOCCOCCOCCO2	-12.4
Cc1ccc(C(=O)N/C(=C\c2ccccc2)C(=O)NCCN2CCOCC2)cc1	-38.7
COc1ccc(C[C@H]2CN3C(=NC[C@H]3C)N2CCNC(=O)CCC2CCCCC2)cc1	-51.9
COc1ccccc1/C=C/C(=O)Nc1cccc(S(=O)(=O)NC2=NCCCCC2)c1	13.1
Cc1cc(C)nc(N2CCC(C(=O)NCc3ccco3)CC2)n1	1.22
Cn1c(CCN2CCCCC2)nc2cc(NC(=O)COc3ccccc3)ccc21	-51.9
O=C(c1cc(COc2ccc3ncccc3c2)on1)N1CCCC1	13.5
O=C(CSC1=NS(=O)(=O)c2cc(F)ccc2N1)Nc1cccc(F)c1	2.39
Cc1cc(Cl)ccc1N(CC(=O)NCc1ccc2c(c1)OCO2)S(C)(=O)=O	3.99
OC1CCCN(Cc2cccc3ccccc23)C1 (stereo not shown)	14.7
Cc1cccc(-c2c3c(=O)n(C)c(=O)n(C)c3cn2-c2ccc(O)cc2)c1	13.8
O=C(CN1CCN(Cc2ccc3c(c2)OCO3)CC1)Nc1ccc2c(c1)OCO2	-64.3
O=C(c1cc(F)ccc1F)C1CCCN(Cc2cccc(Cl)c2)C1 (stereo not shown)	8.46
O=C(CSC(=S)N1CCCCC1)c1c(F)cccc1F	21.7
Br.CC(C)(C)c1ccc(CN2C3=NCCCN3c3ccccc32)cc1	-79.7
COC/C=C/C1=CC2=CC(=O)C(C)(OC(=O)c3cnc4ccccc4n3)C(=O)C2=CN1C1CCCCC1 (stereo not shown)	9.88

SMILES	hERG current change (%, negative = inhibition) at 1uM [%]
COc1ccccc1NS(=O)(=O)c1cccc(C(=O)NCC(c2ccco2)N2CCCCC2)c1 (stereo not shown)	-0.284
O=C(Cn1c2c(sc1=O)C1c3ccccc3OCC1CS2)Nc1ccc(Cl)cc1 (stereo not shown)	9.64
O=S(=O)(c1ccccc1)N1CCN(c2ccnc3cc(Cl)ccc23)CC1	-79.9
CCOC(=O)C1CCN(C/C=C/c2ccccc2)CC1	4.64
COC(=O)CCC(=O)N(C)CC1CCCN(CCc2cccc(C(F)(F)F)c2)C1 (stereo not shown)	-39.9
Fc1cccc(Cc2noc(CN3CCSCC3)n2)c1	17.3
O=C(Nc1ccc(Oc2ccc(Cl)cc2)cc1)c1ncn[nH]1	2.59
N/C(=N\OC(=O)CCC1CCCCC1)c1cccc([N+](=O)[O-])c1	3.64
COCCN=C1Sc2nc3cc(C)c(C)cc3cc2CN1Cc1cccs1	8.08
COc1ccc(CCNC(=O)c2cc(C)oc2C)cc1	10.3
O=C(NC1CCCCCC1)c1ccc2nc3cc(Cl)ccc3c(=O)n2c1	4.2
Cc1sc2ncnc(NC3CCN(Cc4ccccc4)CC3)c2c1C	-56.9
Cc1csc(NC(=O)CSc2nncs2)n1	8.29
COc1ccc(/C=C/CN2CCC(n3nccc3NC(=O)C3CCCC3)CC2)cc1	-92.1
O=C(CN1CCCc2ccccc21)NCc1ccc2c(c1)OCO2	9.15
O=[N+]([O-])c1ccc(OCC(O)CN(CCO)CCO)cc1 (stereo not shown)	-16.9
Cc1csc(NC(=O)CSc2nnc(C)n2Cc2ccco2)n1	7.95
COc1ccc(C(=O)C[n+]2cc(-c3ccc(OC)cc3)n3c2CCCC3)cc1.[Br-]	11.5
COc1cccc(-c2nc(CS(=O)(=O)CC(=O)NCCCN3CCOCC3)c(C)o2)c1	10.9
Cc1ccc(S(=O)(=O)N(CC(O)CN2C(=O)NC(C)(C)C2=O)c2ccccc2)cc1 (stereo not shown)	-28.4
Cc1ccc(SCc2nc3ccccc3n2CC(=O)Nc2c(C)cccc2C)cc1	6.88

SMILES	hERG current change (%, negative = inhibition) at 1uM [%]
c1coc(-c2nnc(SCc3cn4ccccc4n3)o2)c1	-2.53
N=c1c(C(=O)NC2CCCCC2)cc2c(=O)n3ccccc3nc2n1CCc1ccccc1	-88.1
COc1ccc(-c2ccnc3nc(N4CCN(c5ccccc5)CC4)nn23)cc1	14.9
Clc1cccc(Cl)c1CN1CCN(c2ccccc2)CC1	15.9
COc1ccc(C)cc1N/C(N)=N/c1nc(C)cc(C)n1	-64.7
CCOc1ccc(N(CC(=O)Nc2ccc(F)c(F)c2)S(=O)(=O)c2c(C)noc2C)cc1	2.37
CCOc1ccccc1CN1CCN(CCCc2ccccc2)CC1CCO (stereo not shown)	-30
Nc1c(C(=O)c2ccc(Cl)cc2)oc2ccccc12	18
O=C(c1ccco1)N1CCN(Cc2ccc(Cl)cc2)CC1	7.26
Cc1ccc(C2=NN=C(NC(=O)CSc3nnc4c5ccccc5n(C)c4n3)SC2)cc1	8.27
CC(C)CCn1nnnc1C(c1ccccc1)N1CCN(C)CC1 (stereo not shown)	9.6
O=C(N/C(=C\c1ccc([N+](=O)[O-])cc1)C(=O)N1CCOCC1)c1cccc(Br)c1	-79
Fc1ccc(NCc2ccccc2F)cc1Cl	-76.5
Cc1ccc(C(=O)NCCN2C3=NC[C@H](Cc4ccc(O)cc4)N3C[C@H]2Cc2ccc(O)cc2)cc1Br	-9.94
O=C(CSc1ccc2nnc(-c3ccncc3)n2n1)Nc1ccc2c(c1)OCO2	13.8
CCCCCCCN1C(Nc2ccccc2)=NC[C@@H]1Cc1ccccc1	-79.6
Cc1cccc(NC(=O)Cn2c(=O)n(Cc3ccco3)c(=N)c3c4c(sc32)COC(C)(C)C4)c1	3
COc1ccc(CC2(CO)CCN(C(C)COc3ccccc3)CC2)cc1 (stereo not shown)	-68.4
CC(=O)c1cccc(Nc2cc(C)nc3c(C)cccc23)c1.Cl	-16.9
